Test results as given in the supplement of paper PMC11006884.
The full data set covers some 6,500 targets. This sample favours those with a hit. About 2% of all pairs of compound and target were hits. A number with no mark means an inactive call.

compound: COC(=O)C#Cc1ccccc1 [methyl 3-phenylpropiolate]; assay: log2 ratio of iodoacetamide-alkyne labeling of the cysteine site, DMSO over compound (competition); higher = stronger covalent engagement of the cysteine by the compound, active = 1 or more; conditions: 500 µM; treatment time 1 h; system: HEK293T cell lysate
Method in brief: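 For each cysteine, the log2 competition ratio is mean control-channel reporter intensity over mean compound-channel reporter intensity. HEK293T lysate (2 mg/mL) was exposed to vehicle or electrophile (500 µM, 1 h, ambient temperature), labelled with iodoacetamide alkyne (1 h), clicked to sCIP-TMT reagents, digested overnight with trypsin at 37 °C, streptavidin-enriched and analysed by Orbitrap Eclipse LC-MS/MS with FAIMS and FragPipe. Cysteines quantified in only one of three replicates, each with duplicate channels, were excluded.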

UniProt Q96ST3, sequence (Q96ST3 whole entry): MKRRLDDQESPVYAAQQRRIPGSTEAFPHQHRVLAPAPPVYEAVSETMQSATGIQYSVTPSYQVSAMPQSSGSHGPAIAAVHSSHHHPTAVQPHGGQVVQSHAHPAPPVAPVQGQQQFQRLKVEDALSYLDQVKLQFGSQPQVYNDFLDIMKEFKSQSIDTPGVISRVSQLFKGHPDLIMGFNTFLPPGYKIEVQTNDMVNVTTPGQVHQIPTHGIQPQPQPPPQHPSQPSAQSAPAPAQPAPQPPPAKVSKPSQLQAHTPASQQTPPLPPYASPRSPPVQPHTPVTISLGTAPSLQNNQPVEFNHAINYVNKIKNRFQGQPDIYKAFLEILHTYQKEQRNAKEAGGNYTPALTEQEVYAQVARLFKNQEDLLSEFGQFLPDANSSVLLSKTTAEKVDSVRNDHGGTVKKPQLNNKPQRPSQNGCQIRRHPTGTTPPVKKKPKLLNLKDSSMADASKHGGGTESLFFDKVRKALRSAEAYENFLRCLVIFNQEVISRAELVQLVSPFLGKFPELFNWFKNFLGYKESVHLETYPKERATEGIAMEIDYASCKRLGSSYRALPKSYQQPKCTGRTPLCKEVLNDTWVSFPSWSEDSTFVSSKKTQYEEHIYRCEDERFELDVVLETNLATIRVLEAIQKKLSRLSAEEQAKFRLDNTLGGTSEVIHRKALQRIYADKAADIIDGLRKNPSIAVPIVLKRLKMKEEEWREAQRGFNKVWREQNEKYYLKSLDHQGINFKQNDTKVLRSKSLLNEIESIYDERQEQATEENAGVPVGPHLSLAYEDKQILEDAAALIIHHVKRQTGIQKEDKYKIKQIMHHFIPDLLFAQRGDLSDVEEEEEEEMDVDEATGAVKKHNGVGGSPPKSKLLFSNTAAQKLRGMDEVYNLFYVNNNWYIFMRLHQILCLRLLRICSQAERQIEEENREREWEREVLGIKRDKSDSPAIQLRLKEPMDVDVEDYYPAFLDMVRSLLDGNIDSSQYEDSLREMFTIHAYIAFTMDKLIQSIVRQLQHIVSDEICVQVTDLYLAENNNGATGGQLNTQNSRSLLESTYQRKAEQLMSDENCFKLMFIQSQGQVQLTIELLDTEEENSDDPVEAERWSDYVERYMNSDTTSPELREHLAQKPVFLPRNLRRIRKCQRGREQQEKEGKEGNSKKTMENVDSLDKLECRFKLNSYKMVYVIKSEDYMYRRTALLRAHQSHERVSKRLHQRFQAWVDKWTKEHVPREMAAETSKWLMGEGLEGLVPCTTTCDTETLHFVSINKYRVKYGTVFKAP
UniProt Q92538, sequence (Q92538 whole entry, looked up): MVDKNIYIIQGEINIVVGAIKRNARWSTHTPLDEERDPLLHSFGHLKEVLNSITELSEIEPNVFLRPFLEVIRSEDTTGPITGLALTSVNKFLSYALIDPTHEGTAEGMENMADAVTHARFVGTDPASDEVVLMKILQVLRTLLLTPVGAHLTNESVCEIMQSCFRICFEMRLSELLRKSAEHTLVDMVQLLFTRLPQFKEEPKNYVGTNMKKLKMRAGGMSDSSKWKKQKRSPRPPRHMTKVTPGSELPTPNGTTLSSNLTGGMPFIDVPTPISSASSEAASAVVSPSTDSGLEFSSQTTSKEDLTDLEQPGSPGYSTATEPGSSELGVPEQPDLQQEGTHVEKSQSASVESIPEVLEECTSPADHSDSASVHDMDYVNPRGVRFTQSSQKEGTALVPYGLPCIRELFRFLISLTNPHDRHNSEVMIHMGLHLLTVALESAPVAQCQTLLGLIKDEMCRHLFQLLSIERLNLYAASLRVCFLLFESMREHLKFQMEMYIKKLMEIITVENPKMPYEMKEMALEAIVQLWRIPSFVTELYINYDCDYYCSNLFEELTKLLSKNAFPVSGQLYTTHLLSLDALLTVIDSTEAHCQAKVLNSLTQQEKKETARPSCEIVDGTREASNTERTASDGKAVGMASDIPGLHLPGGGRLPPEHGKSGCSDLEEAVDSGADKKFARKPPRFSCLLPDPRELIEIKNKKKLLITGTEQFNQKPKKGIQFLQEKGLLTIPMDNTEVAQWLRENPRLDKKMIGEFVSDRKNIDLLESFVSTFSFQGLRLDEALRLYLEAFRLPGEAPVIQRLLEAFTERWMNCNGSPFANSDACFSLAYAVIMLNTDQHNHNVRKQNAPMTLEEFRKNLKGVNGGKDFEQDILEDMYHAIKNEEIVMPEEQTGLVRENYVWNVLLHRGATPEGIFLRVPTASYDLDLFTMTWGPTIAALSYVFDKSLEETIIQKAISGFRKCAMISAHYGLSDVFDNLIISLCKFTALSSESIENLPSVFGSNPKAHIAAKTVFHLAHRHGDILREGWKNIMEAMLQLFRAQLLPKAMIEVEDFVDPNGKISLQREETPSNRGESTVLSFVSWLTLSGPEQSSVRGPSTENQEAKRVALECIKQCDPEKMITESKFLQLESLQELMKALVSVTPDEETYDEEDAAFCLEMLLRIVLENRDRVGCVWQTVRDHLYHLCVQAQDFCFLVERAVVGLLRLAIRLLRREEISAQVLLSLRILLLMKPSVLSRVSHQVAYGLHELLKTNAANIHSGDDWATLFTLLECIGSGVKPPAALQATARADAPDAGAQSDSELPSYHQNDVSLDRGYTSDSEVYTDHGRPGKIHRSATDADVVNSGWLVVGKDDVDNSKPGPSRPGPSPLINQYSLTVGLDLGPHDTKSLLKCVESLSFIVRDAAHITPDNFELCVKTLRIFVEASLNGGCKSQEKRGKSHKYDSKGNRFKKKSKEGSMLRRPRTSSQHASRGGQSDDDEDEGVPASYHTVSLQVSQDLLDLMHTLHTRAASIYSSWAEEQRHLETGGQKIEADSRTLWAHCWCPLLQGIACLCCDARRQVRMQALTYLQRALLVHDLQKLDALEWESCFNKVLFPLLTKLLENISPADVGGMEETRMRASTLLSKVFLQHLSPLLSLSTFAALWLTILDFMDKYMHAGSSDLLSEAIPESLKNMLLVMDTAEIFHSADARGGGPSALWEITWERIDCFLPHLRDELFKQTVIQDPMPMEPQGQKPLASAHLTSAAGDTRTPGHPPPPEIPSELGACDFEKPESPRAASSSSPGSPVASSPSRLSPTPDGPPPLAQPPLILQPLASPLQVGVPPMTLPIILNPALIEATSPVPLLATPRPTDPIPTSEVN
UniProt Q8IU81, sequence (Q8IU81 whole entry, looked up): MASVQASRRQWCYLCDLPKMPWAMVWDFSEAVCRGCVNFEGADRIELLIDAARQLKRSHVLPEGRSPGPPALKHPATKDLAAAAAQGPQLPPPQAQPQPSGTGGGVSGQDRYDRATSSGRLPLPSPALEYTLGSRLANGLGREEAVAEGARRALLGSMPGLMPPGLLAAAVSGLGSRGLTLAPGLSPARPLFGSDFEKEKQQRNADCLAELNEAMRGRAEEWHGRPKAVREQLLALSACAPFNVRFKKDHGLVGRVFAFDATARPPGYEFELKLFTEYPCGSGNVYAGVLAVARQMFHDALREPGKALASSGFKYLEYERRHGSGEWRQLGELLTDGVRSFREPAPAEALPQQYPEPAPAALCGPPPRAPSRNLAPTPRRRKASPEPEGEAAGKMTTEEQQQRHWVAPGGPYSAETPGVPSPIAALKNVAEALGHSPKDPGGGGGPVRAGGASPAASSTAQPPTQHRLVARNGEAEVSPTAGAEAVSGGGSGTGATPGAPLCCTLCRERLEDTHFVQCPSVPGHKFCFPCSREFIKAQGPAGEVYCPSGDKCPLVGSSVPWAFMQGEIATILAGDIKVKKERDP
UniProt Q8WUM4, sequence (Q8WUM4 whole entry, looked up): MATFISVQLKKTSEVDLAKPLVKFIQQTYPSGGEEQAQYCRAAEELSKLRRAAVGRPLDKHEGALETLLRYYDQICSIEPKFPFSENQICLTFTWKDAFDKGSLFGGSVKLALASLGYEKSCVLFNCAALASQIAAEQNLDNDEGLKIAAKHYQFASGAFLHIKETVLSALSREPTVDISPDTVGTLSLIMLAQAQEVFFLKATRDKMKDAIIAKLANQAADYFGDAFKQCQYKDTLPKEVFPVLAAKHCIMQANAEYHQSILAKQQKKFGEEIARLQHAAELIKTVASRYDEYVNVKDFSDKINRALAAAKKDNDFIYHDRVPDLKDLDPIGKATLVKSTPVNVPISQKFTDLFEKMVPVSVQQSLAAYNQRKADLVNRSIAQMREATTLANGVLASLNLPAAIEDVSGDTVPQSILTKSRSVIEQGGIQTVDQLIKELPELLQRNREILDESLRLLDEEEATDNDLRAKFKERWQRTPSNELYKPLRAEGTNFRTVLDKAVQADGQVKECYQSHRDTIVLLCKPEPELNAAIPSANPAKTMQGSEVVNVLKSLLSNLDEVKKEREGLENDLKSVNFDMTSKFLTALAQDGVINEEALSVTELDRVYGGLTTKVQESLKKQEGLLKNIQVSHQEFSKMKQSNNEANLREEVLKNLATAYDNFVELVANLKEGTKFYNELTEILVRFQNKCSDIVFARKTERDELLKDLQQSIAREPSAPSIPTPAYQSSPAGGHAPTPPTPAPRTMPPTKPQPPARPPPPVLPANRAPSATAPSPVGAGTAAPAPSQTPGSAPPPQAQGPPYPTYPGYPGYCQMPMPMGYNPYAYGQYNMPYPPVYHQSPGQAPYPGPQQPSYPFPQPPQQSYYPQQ
UniProt Q96C36, sequence (Q96C36 whole entry, looked up): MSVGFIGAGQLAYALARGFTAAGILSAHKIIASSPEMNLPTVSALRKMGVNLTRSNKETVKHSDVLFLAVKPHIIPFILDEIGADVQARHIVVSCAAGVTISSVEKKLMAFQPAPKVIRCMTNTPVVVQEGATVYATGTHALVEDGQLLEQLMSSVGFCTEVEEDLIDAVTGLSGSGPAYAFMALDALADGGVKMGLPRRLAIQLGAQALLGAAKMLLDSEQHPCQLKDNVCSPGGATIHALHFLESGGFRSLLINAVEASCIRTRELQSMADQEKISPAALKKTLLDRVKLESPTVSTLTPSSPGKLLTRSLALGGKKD
UniProt Q96GX2, sequence (Q96GX2 whole entry): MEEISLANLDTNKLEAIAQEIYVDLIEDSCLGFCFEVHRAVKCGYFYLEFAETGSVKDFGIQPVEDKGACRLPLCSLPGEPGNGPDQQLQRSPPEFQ

Row | Target | log2 ratio of iodoacetamide-alkyne labeling
1 | HIST2H3A C111 (UniProt Q71DI3) | 0.0441
2 | TXNDC17 C43 (UniProt Q9BRA2) | 1.34 (active)
3 | UniProt Q8WZA9_C373 | 0.706
4 | ACD C406 (UniProt Q96AP0) | 0.713
5 | SIN3A C486 (UniProt Q96ST3) | -0.0562
6 | SND1 C96 (UniProt Q7KZF4) | 0.115
7 | UBR2 C1619 (UniProt Q8IWV8) | 0.0476
8 | UniProt Q7Z2T5_C239 | 1.28 (active)
9 | VPS8 C1371 (UniProt Q8N3P4) | 0.234
10 | PIK3R4 C899 (UniProt Q99570) | 0.087
11 | IRF2BP1 C363 (UniProt Q8IU81) | 0.0738
12 | UniProt Q92616_C36 | 0.339
13 | UniProt Q96BD8_C10 | 0.363
14 | ISCA2 C144 (UniProt Q86U28) | 1.59 (active)
15 | GSTCD C335 (UniProt Q8NEC7) | 0.19
16 | RANBP9 C610 (UniProt Q96S59) | 0.53
17 | ATXN7L3B C75 (UniProt Q96GX2) | 1.03 (active)
18 | PYCR2 C262 (UniProt Q96C36) | 0.538

Row | Target | log2 ratio of iodoacetamide-alkyne labeling
19 | HNRNPAB C98 (UniProt Q99729) | -0.0694
20 | TBRG4 C335 (UniProt Q969Z0) | 0.436
21 | UniProt Q7RTV0_C11 | -0.0735
22 | HDHD3 C243 (UniProt Q9BSH5) | 0.16
23 | GINS3 C188 (UniProt Q9BRX5) | 0.255
24 | UBR1 C1603 (UniProt Q8IWV7) | 0.433
25 | GBF1 C1766 (UniProt Q92538) | 0.302
26 | C15orf39 C367 (UniProt Q6ZRI6) | 1.32 (active)
27 | UniProt Q9BPX6_C83 | 0.582
28 | GATAD2B C423 (UniProt Q8WXI9) | 0.12
29 | NEK9 C25 (UniProt Q8TD19) | 1.21 (active)
30 | NSD1 C1689 (UniProt Q96L73) | 0.216
31 | ZFYVE16 C174 (UniProt Q7Z3T8) | 0.35
32 | HDAC2 C417 (UniProt Q92769) | 0.126
33 | UniProt Q8NB37_C154 | 0.389
34 | PDCD6IP C40 (UniProt Q8WUM4) | 0.812
35 | TRMT2A C463 (UniProt Q8IZ69) | 1.1 (active)
